# Experimental data as given in PubChem BioAssay (EPA / NIEHS).
# Records with an inconclusive call do not appear. Calls of active or inactive are those of the source. Rule for the calls: active = hit-call score of the fitted dose curve at least 0.9, where 1 is the maximum; inconclusive = response in the unintended direction; inactive = score below 0.9.
# Read-out: ABC Transporter (ABCB1), ABCB1 (gene 5243)
# Test: CLD_ABCB1_48hr: CellzDirect (CLD) Gene Expression Assay for ABC Transporter (ABCB1) at 48 hours (AID 2283695);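 for AC50: potency for induction meaning increase of mRNA over DMSO vehicle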
# Experimental: CLD_48hr is a cell-based, multiplexed-readout assay that uses hepatocyte, a human liver primary cell, with measurements taken at 48 hours after chemical dosing in a 96-well plate.CLD_ABCB1_48hr is one of 16 assay component(s) measured or calculated from the CLD_48hr assay. It is designed to make measurements of mRNA induction, a form of inducible reporter, as detected with chemiluminescence signals by Quantitative Nuclease Protection Assay (qNPA) technology.Data from the assay component CLD_ABCB1_48hr was analyzed at the endpoint, CLD_ABCB1_48hr, in the positive analysis fitting direction relative to DMSO as the negative control and baseline of activity. Using a type of inducible reporter, gain-of-signal activity can be used to understand changes in the reporter gene as they relate to the gene ABCB1. Furthermore, this assay endpoint can be referred to as a primary readout. To generalize the intended target to other relatable targets, this assay endpoint is annotated to the transporter intended target family, where subfamily is ABC transporter.
# Human hepatocyte cultures were treated daily for two consecutive days with fresh dosing solutions containing appropriate concentrations of the 320 ToxCast chemicals (chemical identities were blinded to CellzDirect and other ToxCast collaborators), vehicle control (0.2% DMSO), and positive control inducers as summarized in Table 1. Due to the large number of treatment groups and chemicals examined, the ToxCast chemicals were divided into two groups (spanning two independent cultures of hepatocytes from separate donor preparations (Hu778: ToxCast plates 1 and 2; Hu776: ToxCast plates 3 and 4). Each preparation of human hepatocyte cultures was treated with respective vehicle control, medium only control, set of six positive controls/reference chemicals for the five hepatic receptor pathways, and a subset of eight of the ToxCast chemicals (indoxacarb, pyrithiobac-sodium, norflurazon, cyhalofop-butyl, methomyl, thiram, acetochlor, and propiconazole). These replicate data, coupled with internal replicates designed within the blinded ToxCast chemical library, provided additional data to evaluate interindividual differences between hepatocyte preparations and their potential impact on chemical profiles.Cell morphology and integrity were evaluated using phase-contrast microscopy as an indicator of hepatocyte cell health (Tyson & Green, 1987). Cultures for each treatment group (i.e., media, vehicle [0.2% DMSO], positive control inducers [multiple concentrations], and the ToxCast chemicals [multiple concentrations]) were observed and cell morphology was assessed relative to vehicle control cultures at each harvest time point (0, 6, 24, or 48 h). […] Images were evaluated at the conclusion of the study to assess changes in cell integrity and account for the effects of chemical exposure on uncharacteristic changes in concentration-dependent gene expression profiles. The results from these determinations of apparent cytotoxicity were annotated (yes/no) alongside the corresponding qNPA data for reference.At the conclusion of each treatment period, hepatocyte cultures (96-well) were washed with 1 volume of HBSS, lysed by addition of 25 ul ArrayPlate lysis buffer (HTG, Tucson, AZ), and 70 ul/well of Denaturation Oil, denatured by incubation at 95C for 10 min, and frozen at approximately -70C until analysis by nuclease protection assay (qNPA) (Roberts et al., 2007). For qNPA analysis, cell lysates were thawed at 50C for approximately 30 min, qNPA probes were added, and samples were incubated at 95C for 10 min to begin the detection process by denaturing the target RNA, dissociating the duplexes and secondary structure hybridization. At the conclusion of the hybridization period, S1 nuclease reagent was added to each sample to digest all nonprotected nucleotides at 50C for 60-90 min. […]
Compound,outcome,AC50
C#CCOS(=O)OC1CCCCC1Oc1ccc(C(C)(C)C)cc1 (stereo not given),inactive,–
COC(=O)c1ccccc1C(=O)OC,inactive,–
Cc1cc(Cl)ccc1OCC(=O)O,inactive,–
O=C(O)COc1nc(Cl)c(Cl)cc1Cl,inactive,–
COC(=O)C=C(C)OP(=O)(OC)OC,inactive,–
COc1cnc(OC)n2nc(NS(=O)(=O)c3c(OCC(F)F)cccc3C(F)(F)F)nc12,inactive,–
CO/C=C(/C(=O)OC)c1ccccc1Oc1cc(Oc2ccccc2C#N)ncn1,–,30.2 µM (active)
Fc1ccc(Oc2ccnc3cc(Cl)cc(Cl)c23)cc1,inactive,–
CS/C(C)=N/OC(=O)N(C)SN(C)C(=O)O/N=C(\C)SC,inactive,–
CCON=C(CC)C1=C(O)CC(c2c(C)cc(C)cc2C)CC1=O (stereo not given),inactive,–
CCCN(CCC)c1c([N+](=O)[O-])cc(S(N)(=O)=O)cc1[N+](=O)[O-],inactive,–
CCCCOC(=O)c1ccccc1C(=O)OCCCC,inactive,–
N#Cc1cc(Br)c(O)c(Br)c1,inactive,–
COc1nc(NC(C)C)nc(NC(C)C)n1,inactive,–
CCc1nn(C)c(C(=O)NCc2ccc(C(C)(C)C)cc2)c1Cl,inactive,–
CCCCNC(=O)n1c(NC(=O)OC)nc2ccccc21,inactive,–
CC(C)Oc1cc(-n2nc(C(C)(C)C)oc2=O)c(Cl)cc1Cl,inactive,–
Cc1ccc(-c2c(Cl)nc(C#N)n2S(=O)(=O)N(C)C)cc1,inactive,–
COP(=S)(OC)Oc1nc(Cl)c(Cl)cc1Cl,inactive,–
Cc1c(F)c(F)c(COC(=O)C2C(/C=C(\Cl)C(F)(F)F)C2(C)C)c(F)c1F (stereo not given),inactive,–

Compound,outcome,AC50
COC(=O)C(C)Oc1ccc(Oc2ccc(Cl)cc2Cl)cc1 (stereo not given),inactive,–
COc1nc(C)nc(NC(=O)NS(=O)(=O)c2ccccc2Cl)n1,inactive,–
CNC(=O)ON=CC(C)(C)SC,inactive,–
C=CCC1=C(C)[C@@H](OC(=O)[C@@H]2[C@@H](C=C(C)C)C2(C)C)CC1=O,inactive,–
COc1ccc(C(c2ccc(OC)cc2)C(Cl)(Cl)Cl)cc1,inactive,–
COc1nc(C)nc(NC(=O)NS(=O)(=O)c2ccccc2CCC(F)(F)F)n1,inactive,–
C=CC1(C)OC(=O)N(c2cc(Cl)cc(Cl)c2)C1=O (stereo not given),inactive,–
CCNc1nc(Cl)nc(NC(C)C)n1,inactive,–
CCOC(=O)C(Cl)Cc1cc(-n2nc(C)n(C(F)F)c2=O)c(F)cc1Cl (stereo not given),inactive,–
CCCCC(CC)COC(=O)c1ccccc1C(=O)OCC(CC)CCCC (stereo not given),inactive,–
N#CC(CCc1ccc(Cl)cc1)(Cn1cncn1)c1ccccc1 (stereo not given),inactive,–
CCCCNC(=O)OCC#CI,inactive,–
COC(=O)N(OC)c1ccccc1COc1ccn(-c2ccc(Cl)cc2)n1,inactive,–
C=CCC1=C(C)C(OC(=O)C2C(C=C(C)C)C2(C)C)CC1=O (stereo not given),inactive,–
OC(c1ccc(Cl)cc1)(c1cncnc1)c1ccccc1Cl (stereo not given),–,17.2 µM (active)
CC(C)C1(C)N=C(c2nc3ccccc3cc2C(=O)O)NC1=O (stereo not given),inactive,–
CCCC1COC(Cn2cncn2)(c2ccc(Cl)cc2Cl)O1 (stereo not given),inactive,–
CC1COC(Cn2cncn2)(c2ccc(Oc3ccc(Cl)cc3)cc2Cl)O1 (stereo not given),inactive,–
N#Cc1nn(-c2c(Cl)cc(C(F)(F)F)cc2Cl)c(N)c1S(=O)C(F)(F)F (stereo not given),–,4.65 µM (active)
CCOC(=O)CC(SP(=S)(OC)OC)C(=O)OCC (stereo not given),inactive,–
